The results in this text go back to ChEMBL document CHEMBL4513216, “Probing the Open Global Health Chemical Diversity Library for Multistage-Active Starting Points for Next-Generation Antimalarials” (ACS Infect Dis, 2020).

Molecules are shown by their SMILES. In all, about 69,000 compounds went through this assay and about 8,600 (12%) showed an effect of 50% or more. Shown is part of a subset that was picked to be rich in strong results.

This assay relates to Plasmodium berghei. Put plainly: Screen against P. berghei liver stage (PbLuc), transformed with Luciferase, at 10uM. Conditions: tested at 10 uM. The class given is functional, HepG2.
Turning to `Cc1cccc(-c2noc(Cn3nc(C(N)=O)ccc3=O)n2)c1`, the INHIBITION is given as 56%.

In the case of `O=C(NCCc1c[nH]cn1)c1ccc(S(=O)(=O)NC2CCOC2)cc1` (centres undefined), the INHIBITION is on record as 4.68%.

As for `OCC1CCCN1c1cc(NCc2cccnc2)ncn1` (centres undefined), the INHIBITION was found to be -7.35%.

Take `CNS(=O)(=O)c1ccc(C(=O)Nc2ccc3c(c2)C(=O)NC3)cc1`: the INHIBITION is given as -5.26%.

With `Cn1cc(C2CC(=O)NC23CCN(C(=O)Cc2ccccn2)CC3)cn1` (centres undefined), the INHIBITION is given as -7.29%.

Take `COc1ccc(-c2ccnc(C3CCNCC3)c2)cc1`: the INHIBITION was 29.2%.

For `Cc1ccc(C(=O)N2C[C@@H]3CN(c4ncccn4)C[C@@H]3C2)cc1`, the INHIBITION is -13.7%.

Turning to `Cc1c(C(=O)NCC2CCCO2)nnn1-c1cccc2c1CCN(C)C2` (centres undefined), the INHIBITION is listed as 29.2%.

Take `FC(F)(F)Cn1ccnc1CNCC1CCCN1c1cccnn1` (centres undefined): the INHIBITION came to -2.53%.

Regarding `COCC(=O)NC(C)Cc1cccc(OC)c1` (centres undefined), the INHIBITION came out at 15.5%.

As to `O=C(CN1C(=O)CCC1=O)N1CCOCC1`, the INHIBITION is 59.8%.

Consider `COc1ccc(C(=O)N2CCCC(n3nc(C)nc3C)C2)c(OC)c1` (centres undefined), for which the INHIBITION was 52.3%.

Regarding `O=C(N[C@@H]1CC[C@@H](N2CCCC2)[C@@H]1O)c1cc2cccc(F)c2[nH]1`, the INHIBITION is recorded as -0.232%.

Consider `Cc1occc1C(=O)N1CCO[C@H]2[C@H](OCc3ccccn3)CC[C@@H]21`, for which the INHIBITION is 30.3%.

For `CC1CN(Cc2ccccn2)CCN1c1ccc2nncn2n1` (centres undefined), the INHIBITION is on record as 31.9%.

Regarding `O=C(c1ccco1)N1C[C@H]2CCCN(CC3CCOCC3)[C@H]2C1`, the INHIBITION was 49.5%.

As for `Cc1ccc(NC(=O)c2ccc(N3CCCCC3)nn2)c(Cl)c1`, the INHIBITION was 11.3%.

Take `Cn1[nH]c(C2CC2)c(-c2ccc3c(c2)OCO3)c1=N`: the INHIBITION is 16.5%.

For `CC(=O)N1CC2(CCNCC2)c2cc(C)ccc21`, the INHIBITION is given as 7.77%.

As for `CC(C)NC(=O)NCc1cc(-c2cccc(Cl)c2)nn1C`, the INHIBITION came out at 13%.

Consider `Cc1ccc(NC(=O)CNC(C)Cc2ccsc2)cc1F` (centres undefined), for which the INHIBITION was 52.2%.

`FC(F)(F)CCc1ncnn1-c1ccc2c(c1)OCO2`: the INHIBITION is -147%.

Regarding `COC(=O)c1ccc(NC(C)c2ccc3c(c2)CC(=O)N3)nn1` (centres undefined), the INHIBITION is -4.12%.

Take `CN(C)[C@@H]1CN(Cc2ccoc2)C[C@@H]2CCCO[C@@H]21`: the INHIBITION is listed as 25.6%.

`c1cc2nccc(CC3CCCN(Cc4c[nH]cn4)CC3)c2cn1` (centres undefined): the INHIBITION was 75.3%.

With `CC[C@@H](C)[C@H](NC(=O)CCn1cc(C(C)=O)c2ccccc21)C(=O)O`, the INHIBITION turned out to be -27%.

For the compound `CCn1ccc2ccnc(CC3CN(C(=O)c4cnco4)C3)c21`, the INHIBITION is 1.62%.

As to `Cc1cc2ccncc2n1CC1(O)CCN(C(=O)c2ccccn2)CC1`, the INHIBITION came out at 18.3%.

Take `CCN(CC)S(=O)(=O)N1CC[C@H](c2ccccc2)[C@@H]2[C@H]1CCCCN2C`: the INHIBITION is reported as 73.1%.

In the case of `CCCc1noc(C(C)N(CC)Cc2ccco2)n1` (centres undefined), the INHIBITION is reported as -30.5%.

With `Cc1cc(C(=O)NCc2ccnc(OCC(F)(F)F)c2)no1`, the INHIBITION came out at -10.45%.

As for `COc1ccc2c(c1)OC1(CCN(Cc3cccc(C)c3)CC1)CC2=O`, the INHIBITION was determined as 37.2%.

With `CN1CCOCC12CCN(C(=O)C1CCC1)CC2`, the INHIBITION is given as 22.3%.

Consider `CN(Cc1ccc(Br)c2cccnc12)S(C)(=O)=O`, for which the INHIBITION is reported as -17.85%.

In the case of `CN(C)CCOCC1CN(Cc2ccoc2)Cc2nnn(C)c21` (centres undefined), the INHIBITION was 18.5%.

Regarding `CNc1cc(N2CCCC2CNCc2cccs2)ncn1` (centres undefined), the INHIBITION is 36.8%.

Consider `Cc1nsc(NC(=O)N2CCc3sccc3C2)n1`, for which the INHIBITION worked out at 24.1%.

For `c1ccc(-c2nnn3c2COC(CNCC2CCOCC2)C3)cc1` (centres undefined), the INHIBITION is listed as 44.9%.

Take `O=C(c1cc2c(s1)CCC2)N1CCN(c2cnccn2)CC1`: the INHIBITION is on record as -8.66%.

Consider `O=C(C1CC1)N1CC2(CCNCC2)C1`, for which the INHIBITION came out at -1.12%.

For `CCC(=O)N1CCCC(C(=O)c2cnn(-c3ccc(F)cc3)c2N)C1` (centres undefined), the INHIBITION came out at 56.3%.

For `Cc1cc(C)n(-c2ccc(N3CCCSCC3)nc2)n1`, the INHIBITION was found to be 25.8%.

On to `CCc1nnc2n1CCN(Cc1cc(Cl)c3c(c1)OCCO3)C2`, for which the INHIBITION worked out at 10.235%.

In the case of `O=C(NCC(O)COc1ccc(C(F)(F)F)cc1)Nc1nncs1` (centres undefined), the INHIBITION is 14.8%.

Consider `COCCN1CCc2cc(C(=O)NC(C)C)c(NCC(C)C)nc2CC1`, for which the INHIBITION is on record as 74.9%.

`c1cc(-c2nnc3sc(CCN4CCCC4)nn23)ccn1`: the INHIBITION was 46.1%.

Take `Cc1nc(-c2ccccc2)sc1CNC1CCc2ncnn2C1` (centres undefined): the INHIBITION turned out to be 8.64%.

With `Cn1ccc(C(=O)NCc2ccc(CN3CCCC3)cc2)cc1=O`, the INHIBITION is recorded as -2.19%.

Take `COc1ccc(C(=O)N2CCC3(CC2)c2ccccc2[C@@H](N)[C@@H]3O)cc1`: the INHIBITION came to 66.55%.

In the case of `Cc1cccc(NS(=O)(=O)c2cc3c(c(C(=O)O)c2)OCCO3)c1`, the INHIBITION turned out to be 7.27%.

`Fc1cccc(O[C@@H]2C[C@H]3CN(Cc4ccncc4)CCN3C2)c1`: the INHIBITION is listed as 90.7%.

With `Cc1cc(CN2CCC(C3CCN(CCc4ccccc4)CC3)C2)[nH]n1` (centres undefined), the INHIBITION worked out at 9.63%.

On to `CCc1cnc(CN(C(C)=O)C2CCN(Cc3nccn3C)C2)o1` (centres undefined), for which the INHIBITION came to -6.865%.

Regarding `COCc1cc(N(C)Cc2cnccn2)nc(C(C)(C)C)n1`, the INHIBITION was 62%.
